This test is described as follows: NCI Yeast Anticancer Drug Screen. Data for the wt1 strain (AID 149).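 Further: 0% = growth of vehicle-treated wt1 cultures.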 To be noted: S. cerevisiae wt1 strain (SPY 50644) growth inhibition, hits give high values. The protocol:
Growth inhibition of yeast strains with defined genetic alterations is measured as a screen for potential anti-cancer activity. Selected strains with alterations in DNA damage repair or cell cycle control were exposed to compounds and growth inhibition was measured relative to vehicle treated controls. The strain used in this assay is wt1

The panel holds about 79,000 compounds, 15% with a hit somewhere; the sample as a whole holds those more often. Values without a mark were called inactive. Active and inactive are the calls of the source. No stated cut-off is given here; in the data, active means growth inhibition above about 70%; inactive means the rest.

With `COc1ccccc1N=NC(C(=O)c1ccccc1)C(=O)c1ccccc1`, the growth inhibition (at 1.2 µM) was 6%; the growth inhibition (at 3.7 µM) is 3%; the growth inhibition (at 11.0 µM) is 13%; the growth inhibition (at 33.0 µM) was 96% (active); the growth inhibition (at 100.0 µM) was 96% (active).
As for `Cc1ccc2ccc(O)cc2c1`, the growth inhibition by setting is: (at 1.2 µM) -22%; (at 3.7 µM) -16%; (at 11.0 µM) -19%; (at 33.0 µM) -11%; (at 100.0 µM) 71% (active).
In the same order, the values of `COC1C=COC2(C)Oc3c(C)c(O)c4c(c3C2=O)/C(=N/C2CCC(O)OC2C)C=C(NC(=O)/C(C)=C\C(=O)C2CC2C(O)C(C)C(O)C(C)C(OC(C)=O)C1C)C4=O` (stereo not given) are 0%, 0%, 1%, -1% and 11%.
The corresponding values for `O=C1C=CC(=Nc2ccc3c(c2)Cc2cc(NC(=O)C(F)(F)F)ccc2-3)O1` are 3%, 4%, 11%, 20% and 95% (active).
Regarding `O=C(O)C1CCCCC1c1c2ccc(=O)c(O)c-2oc2c(O)c(O)ccc12` (stereo not given), the growth inhibition runs as follows: (at 1.2 µM) -17%; (at 3.7 µM) -11%; (at 11.0 µM) -3%; (at 33.0 µM) 32%; (at 100.0 µM) 82% (active).
Take `O=C(CC(=O)n1nc(-c2ccccc2)c(N=Nc2ccccc2C(=O)O)c1-c1ccccc1)Nc1ccc(Cl)cc1`: the growth inhibition reads like this: (at 1.2 µM) -1%; (at 3.7 µM) -4%; (at 11.0 µM) -3%; (at 33.0 µM) -4%; (at 100.0 µM) -4%.
Regarding `O=[N+]([O-])c1cccc2nc3ccccc3c(NCCCN3CCOCC3)c12`, the growth inhibition (at 1.2 µM) is -8%; the growth inhibition (at 3.7 µM) is 38%; the growth inhibition (at 11.0 µM) was 90% (active); the growth inhibition (at 33.0 µM) was 97% (active); the growth inhibition (at 100.0 µM) was 98% (active).
For `S=C(Nc1ccc(Cl)cc1)SC1CCCCC1`, the growth inhibition (at 1.2 µM) was 7%; the growth inhibition (at 3.7 µM) was 0%; the growth inhibition (at 11.0 µM) is 47%; the growth inhibition (at 33.0 µM) was 98% (active); the growth inhibition (at 100.0 µM) is 98% (active).

For the origin of these results see PubChem BioAssay (NCI).
